Source: ChEMBL document CHEMBL1961873, “Compounds: GSK PKIS; Assays: Nanosyn kinase panel” (2012)

molecular target: Leukocyte tyrosine kinase receptor (Homo sapiens) (UniProt P29376); conditions: at 1 µM
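Note: each value is the mean inhibition of LTK.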

Chain of Leukocyte tyrosine kinase receptor (Homo sapiens) (P29376 whole entry): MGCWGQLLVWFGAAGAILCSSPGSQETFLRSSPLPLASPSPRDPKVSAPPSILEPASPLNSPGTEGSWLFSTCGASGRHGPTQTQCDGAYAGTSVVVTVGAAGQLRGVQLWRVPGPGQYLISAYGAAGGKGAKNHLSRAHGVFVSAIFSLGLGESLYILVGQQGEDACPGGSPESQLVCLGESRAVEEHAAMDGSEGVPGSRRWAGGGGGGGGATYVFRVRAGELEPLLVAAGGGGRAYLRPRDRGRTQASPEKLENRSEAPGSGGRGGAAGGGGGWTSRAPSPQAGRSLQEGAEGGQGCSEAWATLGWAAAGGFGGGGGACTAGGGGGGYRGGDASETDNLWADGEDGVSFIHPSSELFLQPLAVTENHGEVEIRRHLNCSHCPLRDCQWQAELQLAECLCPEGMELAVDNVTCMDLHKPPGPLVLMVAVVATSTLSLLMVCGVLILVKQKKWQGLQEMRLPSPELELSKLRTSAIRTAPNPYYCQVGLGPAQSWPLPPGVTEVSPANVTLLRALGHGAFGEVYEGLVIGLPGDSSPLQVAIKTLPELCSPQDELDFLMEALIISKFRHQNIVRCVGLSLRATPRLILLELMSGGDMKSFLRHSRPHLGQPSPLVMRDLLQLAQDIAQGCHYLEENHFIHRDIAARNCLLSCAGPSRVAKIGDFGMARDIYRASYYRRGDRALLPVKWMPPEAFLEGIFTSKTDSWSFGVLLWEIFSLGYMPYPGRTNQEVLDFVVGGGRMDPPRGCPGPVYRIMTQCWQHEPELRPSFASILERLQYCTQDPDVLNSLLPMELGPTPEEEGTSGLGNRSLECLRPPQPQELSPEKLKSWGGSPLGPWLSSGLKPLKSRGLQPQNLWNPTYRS

SMILES	inhibition
COc1cccc(-n2ncc3c(N/N=C/c4ccc(C)cc4)ncnc32)c1	8.61%
COc1cc2ncnc(Nc3ccc4c(cnn4Cc4ccccc4)c3)c2cc1OC	2.45%
Cc1ccc(NC(=O)CC2CC2)cc1-c1ccc(C(=O)NCC2CC2)cc1	4.25%
COc1ccc2ncnc(Nc3ccc(OCc4ccccc4)cc3)c2c1	-0.07%
Nc1nccc(-c2c(-c3ccc(F)cc3)ncn2CCCN2CCOCC2)n1	2.3%
CN(C)C(=O)O[C@@H]1CN[C@@H](C#Cc2cc3ncnc(Nc4ccc(OCc5cccc(F)c5)c(Cl)c4)c3s2)C1	0.68%
Cc1cc(O)cc(C)c1/C=C/c1cncc(C(=O)N(C)C)c1	3.38%
Cc1cc(-c2ccccn2)cc(C)c1/C=C/c1cncc(-c2nn[nH]n2)c1	4.93%
CN(C)C(=O)O[C@H]1CN[C@H](C#Cc2cc3ncnc(Nc4ccc(OCc5cccc(F)c5)c(Cl)c4)c3s2)C1	3.95%
Oc1cccc(-c2nc(-c3ccccc3)[nH]c2-c2ccncc2)c1	7.05%
c1ccc(Cc2nc3ccc(Nc4ncnc5ccccc45)cc3[nH]2)cc1	2.52%
CCn1c(-c2nonc2N)nc2ccc(F)cc21	5.25%
Cc1ccc2c(-c3ccnc(Nc4ccc5c(c4)OCCO5)n3)c(-c3ccc(C(F)(F)F)cc3)nn2n1	1.95%
N#Cc1c(NC(=O)c2ccccc2F)sc2c1CCCC2	-0.82%
CCOc1nccc2c1nc(-c1nonc1N)n2CC	2.99%
Nc1ccc(C#Cc2cncnc2Nc2ccc(OCc3cccc(F)c3)c(Cl)c2)cc1	3.27%
Cc1nc(-c2ccccc2)n2nc(NCCCN3CCOCC3)ncc12	2.41%
